Source: PubChem BioAssay
LASV entry inh: blocks Lassa virus binding to or entry into cells; Lassa virus pseudotype entry inhibition, cell reporter; Potency, µM (highest dose often 37.9 µM), for inactives: top-dose activity change, negative = inhibition, most hits filed as inhibitors; 1.2% of 300,000 active; AID 540256; calls by dose curve; tested in HEK293 cells; also: potency is read from the fitted curve at half-maximal effect; nearly all actives have a fitted effect of over 50% in size
FMDV antiviral: foot and mouth disease virus antiviral activity; FMDV antiviral cell-based qHTS; Potency, µM (top dose mostly 57.9 µM), without a hit: top-dose activity change, negative = inhibition, most hits filed as inhibitors; 1.2% of 410,000 active; AID 1159524; calls by dose curve; tested in HEK293T cells; also: read-out not given here; potency is read from the fitted curve at half-maximal effect; nearly all actives have a fitted effect of over 45% in size
HCMV antiviral: inhibitors of human cytomegalovirus; activity change, negative = inhibition, % at 57.5 µM; HFF cells, HCMV-luciferase reporter, 72 h; hits give low values; AID 1259415; 4.5% of 410,000 active; in the data active = activity change below about -60%; inconclusive = no clear call, values can overlap the other calls; inactive = above about -39%
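Compounds were evaluated in HFFs infected with an HCMV luciferase reporter virus (MOI 1 PFU/cell). Luciferase in lysates collected 72 h post infection served as the replication measure.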
VACV Venus inh: inhibitors of vaccinia virus (Venus reporter). Potency, µM (titrated, usually from 36.5 µM), for inactives: at the top dose activity change, negative = inhibition, usual class: inhibitors. 0.46% of 330,000 active. Vaccinia virus Venus reporter expression, fluorescence; calls by dose curve; tested in A549 cells; also: potency is read from the fitted curve at half-maximal effect; nearly all actives have a fitted effect of over 30% in size
MARV entry inh: inhibitors of Marburg virus binding or cell entry; Marburg virus pseudotyped entry inhibition, cell reporter; 1.8% of 300,000 active; AID 540276; Potency, µM (top dose mostly 37.8 µM), for the others: at the top dose activity change, negative = inhibition, actives largely listed as inhibitors; calls by dose curve; tested in HEK293 cells; also: potency is read from the fitted curve at half-maximal effect
Vaccinia mCherry: inhibitors of vaccinia virus infection (mCherry reporter signal); 0.63% of 310,000 active; Potency, µM (titrated, usually from 36.5 µM), without a hit: at the highest dose activity change, negative = inhibition, usual class: inhibitors; Vaccinia virus mCherry reporter infection, fluorescence; AID 720579; calls by dose curve; tested in A549 cells; also: potency is read from the fitted curve at half-maximal effect; nearly all actives have a fitted effect of over 35% in size
An asterisk follows results filed as active; i = inactive; ? = inconclusive; . = no result given; [ ] = dose if it differs, or a comment. The list is not random: actives were taken first. Their share in the collection is about 6.5%. % is scaled to controls: 0 for no effect and ±100 for the full control effect.

SMILES	LASV entry inh	FMDV antiviral	HCMV antiviral	VACV Venus inh	MARV entry inh	Vaccinia mCherry
CCOc1ccc(-n2c(CCC(=O)O)ccc2-c2ccc(Br)cc2)cc1	-21%[46.1 µM]	-28%	1	2%	27%[46.1 µM]	-13%
Cc1nc(CC(=O)Nc2cccc(C)c2C)cs1	9%[46.1 µM]	-17%	?	-5%	12%[46.1 µM]	3%
COCCNc1nc(Oc2ccc(NC(C)=O)cc2)c2sc(-c3ccccc3)cc2n1	.	-18%	-16	?	.	-14%
CCC1CN(CCNC(=O)c2ccc3c(c2)OCO3)Cc2cc(OC)ccc2O1 (stereo unspecified)	.	47%	.	-6%	.	-14%
CCCS(=O)(=O)c1ncc(Cl)c(C(=O)N2CCN(c3ccc(OC)cc3)CC2)n1	?	-12%	-103*	-9%[7.34 µM]	.	-16%[7.34 µM]
O=S(=O)(NCc1cccnc1)c1ccc(Br)c2ccccc12	4%	29%	-63*	-13%	-1%[46.1 µM]	-7%
O=[N+]([O-])c1cc(C(F)(F)F)ccc1N1CCN(S(=O)(=O)c2ccc3c(c2)CCCC3)CC1	-3%	?	-96*	-12%	?	i
COc1ccc(OC)c2c1C(=O)C(Cl)=C(Cl)C2=O	.	20µM*	-91*	.	.	.
CC(C)CC(NC(=O)OCc1ccccc1)C(=O)NC(Cc1c[nH]c2ccccc12)C(=O)O (stereo unspecified)	.	-24%	.	4%	.	-6%
CCn1c(CCNC(=O)c2cccs2)nnc1SCC(=O)Nc1nc(-c2ccccc2)cs1	-11%	20µM*	51	.	?	.
CCOc1cccc(C2c3c(oc4ccc(F)cc4c3=O)C(=O)N2c2cc(C)ccn2)c1 (stereo unspecified)	11%[46.1 µM]	-6%	5	-9%	-9%[46.1 µM]	-11%
Cc1nc(SCc2ccccc2C)n[nH]1	5%	31%	37	.	28%	.
COC(=O)C1=C(C(=O)OC)[C@@H]2N(Cc3ccccc3)c3ccccc3[C@@]23C[C@@H](C(=O)OC)N(C(=O)Nc2ccccc2F)C3=N1	.	.	.	.	-13%[14.2 µM]	.
CC(C)c1ccc(C2=CC(c3cccc(Cl)c3)n3c(nc4ccccc43)N2)cc1 (stereo unspecified)	-17%[46.1 µM]	-75%	-63*	20%[7.34 µM]	.	-6%[7.34 µM]
COc1ccc2c(c1)CCc1cnc(-n3ncc(C(=O)NCCCN4CCOCC4)c3C)nc1-2	.	-4%	.	-21%	.	?
Oc1ccc(N2CCN(c3ncnc4sc5c(c34)CCC5)CC2)cc1	-12%	?	-82*	-26%	?	?
S=C(NCc1ccco1)N/N=C/c1cccnc1	.	-6%	-68*	.	.	.
C=C(C)COc1ccc(-c2[nH]ncc2-c2ccccc2)c(O)c1	8.9µM*	?	?	?	?	.
Nc1ccc(C(=O)N2CCN(S(=O)(=O)c3ccc(Br)cc3)CC2)cc1[N+](=O)[O-]	-3%	-14%	-61*	-29%	-1%	-24%
O=C(COc1ccccc1C(=O)Nc1ccccc1)Nc1ccccc1Br	.	.	.	-9%	.	-5%
COCC(=O)Nc1cc(C(=O)N2CCN(c3ccccc3)CC2C)c2c(c1)nc(-c1ccncc1)n2C (stereo unspecified)	.	8%	.	4%	.	-6%
COc1ccc(NC(=O)c2nc(S(=O)(=O)Cc3cccc(C)c3)ncc2Cl)c(OC)c1	.	3.2µM*	-79*	.	.	.
NCC(c1ccccc1)(c1ccccc1)c1ccccc1	1%	-25%	1	-26%	7.9µM*	-22%
C=CCNc1nc(S(=O)Cc2ccc(C)cc2)nc2c1CCCC2 (stereo unspecified)	.	-23%	-98*	.	.	.
CC(=O)Nc1ccc(OS(=O)(=O)c2ccc([N+](=O)[O-])cc2)cc1	.	3%	-62*	.	.	.
SMILES	LASV entry inh	FMDV antiviral	HCMV antiviral	VACV Venus inh	MARV entry inh	Vaccinia mCherry
COC(=O)C[C@H]1c2ccccc2[C@@H]2C(=C[C@@H](C)[C@H]3C(=O)NC(=O)[C@H]32)N1C(=O)OC	.	.	.	.	3%[14.2 µM]	.
CNCCCC12CCC(c3ccccc31)c1ccccc12	16µM*	?	?	-25%	4.6µM*	?
COc1ccc(C(=O)Nc2cc(C)nn2-c2nc3ccccc3[nH]2)c(OC)c1	.	-4%	-64*	.	.	.
O=c1oc2ccccc2n1CSc1nc2ccccc2s1	6%	5%	117	-11%	?	-3%
COc1ccc(-n2nc(-c3ccc(C)cc3)c3cnc4cc(F)c(F)cc4c32)cc1	3%[46.1 µM]	-20%	-4	-4%	-2%[46.1 µM]	-2%
Clc1cccc(Cl)c1Cn1cnc(=NCc2ccco2)c2[nH]cnc21	-19%	4%	-71*	.	?	.
